Inconclusive results are not listed. Calls follow the shape of the dose curve; as a rule, active = well fitted inhibition curve with a large enough effect; inconclusive = small, poorly fitted or top-dose-only effect; inactive = flat fitted curve, though single readings scatter.
Assay: qHTS for Inhibitors of Plasmodium falciparum (DD2) proliferation (AID 504314);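 also: parasite DNA measured by SYBR Green fluorescence after red cell lysis; plate controls were DMSO vehicle for no effect and artemisinin wells for full effect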
Conditions: P. falciparum Dd2 in erythrocytes, SYBR Green growth, 72 h; series mostly up to 1.12 µM; activity, negative = inhibition: at the top concentration
Summary of the method: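 Erythrocytes infected with P. falciparum (0.3% parasitemia, 2.5% hematocrit final) were incubated with compounds for 72 h at 37C, 5% CO2. Parasite DNA was detected by SYBR Green I fluorescence after saponin/Triton lysis, normalized to artemisinin (0.29 uM) and DMSO controls.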

activity, negative = inhibition, inactive:
COC(=O)C1=C(C)N(Cc2ccco2)C(=O)N[C@@H]1c1ccco1 2.96%
COc1cccc([C@@H]2Oc3ccc(Br)cc3C(=O)[C@@H]2OC(=O)Nc2cc(OC)c(OC)c(OC)c2)c1 -0.021% [at 6.11 µM]
CCN1C(=O)[C@@H]2[C@H]3[C@H](O)[C@H](O)CC(=NO[C@@H](C)c4cc(-c5c(C)cc(C)cc5C)no4)[C@@H]3CC[C@H]2C1=O -9.63% [at 6.11 µM]
COC(=O)C1(C(=O)OC)CC(CO)C(=O)[C@@H]1c1ccccc1 (stereo not given in full) -11% [at 6.11 µM]
COC/C=C/C1=CC2=CC(=O)C(C)(OC(=O)c3cnc4ccccc4n3)C(=O)C2=CN1C1CCCC1 (stereo not given) -0.595%
COC(=O)C1=C(C(=O)OC)[C@@H]2Nc3ccccc3[C@@]23C[C@@H](C(=O)OC)N(C(=O)c2ccc(Br)cc2)C3=N1 -4.38%
CCCCc1nc2c(c3c1C[C@H](C)OC3)CN(C(=O)Cc1cccc(OC)c1)CC2 -2.48%
CCCCC1=CC2=C(c3ccco3)C(=O)C(C)(OC(=O)c3ccc(OC)cc3)C(=O)C2=CN1CCc1c[nH]c2ccccc12 (stereo not given) -0.0948%
C[C@@H]1C[C@](C)(C(=O)c2ccc3ccccc3c2)C=C1c1ccc2ccccc2c1 -12.7% [at 6.11 µM]
CCN1C(=O)N(C)[C@@H](c2ccccc2)C(C(=O)OC)=C1C -1.23%
COc1ccc2c(c1)O[C@@H](c1cccc(C(F)(F)F)c1)[C@H](OC(=O)N[C@H]1CCCc3ccccc31)C2=O -8.13% [at 6.11 µM]
COC(=O)CCC(=O)OC1(C)C(=O)C2=CN(CCCCO)C(c3ccc(OC)cc3)=CC2=C(Br)C1=O (stereo not given) 1.25%
CCN1C(=O)N[C@@H](c2cccs2)C(C(=O)OC)=C1C 1.97%
CCCCC1=CC2=CC(=O)C(C)(OC(=O)CC)C(=O)C2=CN1CCc1c[nH]c2ccccc12 (stereo not given) 2.79%
CCN1C(=O)N[C@@H](c2cccc(F)c2)C(C(C)=O)=C1C 0.504%
CC#CCN1c2ccccc2[C@]23C[C@@H](C(=O)OC)N(C(=O)c4ccco4)C2=NC(C(=O)OC)=C(C(=O)OC)[C@H]13 3.01%
COC(=O)[C@@H]1[C@@H](C)N(CCc2cc(OC)c(OC)c(OC)c2)C(=O)N[C@H]1c1ccccc1 2.04%
COC(=O)CCC(=O)OC1(C)C(=O)C=C2C=C(C3CC3)N(c3ccccc3)C=C2C1=O (stereo not given) -2.05%
CCCNC(=O)N1C2=NC(C(=O)OC)=C(C(=O)OC)[C@@H]3Nc4ccccc4[C@]23C[C@H]1C(=O)OC -4.96% [at 6.11 µM]
CC(=O)C1=C(C)N(Cc2ccccc2)C(=O)N[C@H]1c1ccco1 3.23%
COC/C=C/C1=CC2=CC(=O)C(C)(OC(=O)c3cnc4ccccc4n3)C(=O)C2=CN1Cc1ccc2c(c1)OCO2 (stereo not given) 2.69%
COc1cccc([C@@H]2Oc3ccc(Br)cc3[C@H](O)[C@@H]2O)c1 -6.62% [at 6.11 µM]
COC(=O)c1ccccc1S(=O)(=O)N1CCc2nc(COc3ccccc3)c3c(c2C1)CO[C@@H](C)C3 -2.73%
CCOC(=O)OC[C@H]1O[C@H](c2ccccc2)C=C[C@H]1OC(=O)OCC -3.14% [at 6.11 µM]
O=C(NS(=O)(=O)c1ccc(F)cc1)O[C@@H]1C(=O)c2cc(Br)ccc2O[C@H]1c1ccc2c(c1)OCO2 -1.04% [at 6.11 µM]
C=CCN1c2ccccc2[C@]23C[C@@H](C(=O)OC)N(S(=O)(=O)c4cccs4)C2=NC(C(=O)OC)=C(C(=O)OC)[C@H]13 1.77%
CC1(C)O[C@@H]2[C@@H](O1)C(c1ccccc1)(c1ccccc1)OP(=O)(O)OC2(c1ccccc1)c1ccccc1 -9.39% [at 6.11 µM]
CCOC(=O)[C@@]1([C@@H](NC(=O)OC)c2cccc(F)c2)CCCC1=O -7.49% [at 6.11 µM]
CCOC(=O)CN1C(=O)N[C@@H](c2cccc(C(F)(F)F)c2)[C@H](C(=O)OC)[C@H]1C -5.39%
CC=Cc1cc2ccccc2c2c(C(=O)OC)c(C(=O)OC)c(C(=O)OC)n12 -1.16% [at 6.11 µM]
CCCCC1=CC2=CC(=O)C(C)(OC(=O)CC)C(=O)C2=CN1c1ccccc1 (stereo not given) -1.28%
COC/C=C/C1=CC2=CC(=O)C(C)(OC(=O)c3cnc4ccccc4n3)C(=O)C2=CN1CCOC (stereo not given) -3.94%
COC(=O)[C@@]1(C=C2c3ccc(F)cc3[C@@H](OC)[C@@H]2C)[C@@H]2CC=C[C@@H]21 -10.8% [at 6.11 µM]
COC(=O)[C@H]1[C@@H](C)N(Cc2ccccc2)C(=O)N[C@H]1c1cccc(C(F)(F)F)c1 2.64%
COC(=O)C1=C(C(=O)OC)[C@@H]2N(Cc3ccccc3)c3ccccc3[C@@]23C[C@@H](C(=O)OC)N(C(=O)COCc2ccccc2)C3=N1 2.09%

From PubChem BioAssay (NCATS)
